Laboratory results as given in PubChem BioAssay (NCI).
About 79,000 compounds went through this panel and 15% of them were active in at least one assay; those are over-represented in the sample as a whole. Active and inactive are the calls of the source. Cut-off read from the data, not from the text of the source: active = growth inhibition above about 70%; inactive = the rest.

Tests used:
[1] = NCI Yeast Anticancer Drug Screen. Data for the rad50 strain (AID 155);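 note: 0% = growth of vehicle-only cultures of the same strain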; details: S. cerevisiae rad50 strain growth inhibition; at 50.0 µM; hits give high values
In short: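 Relative growth inhibition (compound vs vehicle) was measured in yeast with a defined repair-gene alteration.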

[2] = NCI Yeast Anticancer Drug Screen. Data for the mec2-1 strain (AID 157); details: S. cerevisiae mec2-1 strain, at 50.0 µM, hits give high values
In short: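 Vehicle-treated cultures served as reference for growth inhibition of compound-exposed mec2-1 yeast.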

[3] = NCI Yeast Anticancer Drug Screen. Data for the sgs1 mgt1 strain (AID 161);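 note: 0% = growth of cultures given vehicle only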; details: S. cerevisiae sgs1 mgt1 strain, at 50.0 µM, hits give high values
In short: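 Mutant yeast exposed to compound; growth scored against vehicle-only wells.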

[4] = NCI Yeast Anticancer Drug Screen. Data for the cln2 rad14 strain (AID 165);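 note: 0% = growth equal to vehicle treated cultures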; details: S. cerevisiae cln2 rad14 strain, at 50.0 µM, hits give high values
In short: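 Each compound was tested on cln2 rad14 yeast. Inhibition of growth was calculated against vehicle-exposed controls.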

[5] = NCI Yeast Anticancer Drug Screen. Data for the bub3 strain (AID 167); details: S. cerevisiae bub3 mutant strain, at 50.0 µM, hits give high values
In short: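 Screening used yeast with an engineered genetic alteration affecting cell cycle control. Compound-exposed cultures were compared with vehicle cultures, and reduced growth was taken as inhibition.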

[6] = NCI Yeast Anticancer Drug Screen. Data for the mlh1 rad18 strain (AID 175); details: S. cerevisiae mlh1 rad18 strain growth inhibition; at 50.0 µM; hits give high values
In short: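 Vehicle-treated cultures served as the reference for growth inhibition in a yeast strain carrying DNA damage repair alterations exposed to each compound.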

Measured: growth inhibition

Cc1[nH]c(=O)c(C#N)c(C)c1-c1ccccc1
inactive: [1] 16.8% | [2] -3.9% | [3] -4.9% | [4] 4.9% | [5] -0.75% | [6] 1.85%

O=C1c2ccccc2C(=O)c2c1oc1c2ccc2ccccc21
inactive: [1] -8.15% | [2] 7% | [3] -4.35% | [4] -16.1% | [5] -5.25% | [6] 8.5%

S=C(NCCCN1Cc2ccccc2C1)Nc1ccccc1
inactive: [1] 15.4% | [2] -4.1% | [3] 3.15% | [4] -16.1% | [5] 4.85% | [6] -10.6%

CCCCCCCC[n+]1cccc(C#N)c1
inactive: [1] 12.7% | [2] 23.6% | [3] 21.4% | [4] 16.7% | [5] 36% | [6] 19.1%

CCC1SC(C)C(=O)NC1=O (configuration not stated)
inactive: [1] -14.8% | [2] 3.9% | [3] -0.7% | [4] -14.3% | [5] -8.2% | [6] 37.1%

OCCN(Cc1ccccc1)C(c1ccccc1)c1ccccc1
active: [1] 98.8% | [2] 98.9% | [3] 98.8% | [4] 98.4% | [5] 98.5% | [6] 98.9%

O=C1C(=O)N(CN2CCCCC2)c2ccccc21
inactive: [1] 10.4% | [2] -40.9% | [3] 26.4% | [4] 10.9% | [5] 22.4% | [6] 17.9%

NC1(C(=O)O)CC(O)(c2ccccc2)C(O)(c2ccccc2)C1 (configuration not stated)
inactive: [1] -22.5% | [2] -6.1% | [3] -10% | [4] 6.2% | [5] 3.75% | [6] -9.5%

O=C(OC1(c2ccccc2)OC(=O)c2ccccc21)c1ccccc1C(=O)c1ccccc1 (configuration not stated)
inactive: [1] -6.65% | [2] 2.45% | [3] -12.1% | [4] 3.45% | [5] 3.4% | [6] -25.9%

CC(=O)NCC1OC2COC(c3ccccc3)OC2C2N=C(c3ccccc3)OC12 (configuration not stated)
inactive: [1] -9.45% | [2] 1.3% | [3] 8.5% | [4] 7.8% | [5] 14.8%
active: [6] 81.8%

COC(=O)C1(C(C)C(=O)c2ccc(Cl)cc2)NC(=S)NC(=O)C1C#N (configuration not stated)
inactive: [1] 0.4% | [2] 6.05% | [3] -24.9% | [4] -0.8% | [5] -8.5% | [6] 12.7%

Nc1cc2c(cc1Cl)-c1cc(Cl)ccc1C2=O
inactive: [1] 5.7% | [2] -9.65% | [3] -2.2% | [4] -24.4% | [5] -8.5% | [6] -8.5%

OCC1NC(CO)C(O)C1O (configuration not stated)
inactive: [1] 6.5% | [2] 8.1% | [3] 6.5% | [4] 1.05% | [5] 9.2% | [6] 11.2%

COC1=CCC2=C(C1)C1(C)CCCC(C)(CO)C1CC2 (configuration not stated)
inactive: [1] 3.1% | [2] 18.5% | [3] -7.9% | [4] 3.4% | [5] 14% | [6] 58.2%

CC1=CC2C(c3ccccc3)Nc3ccccc3N2C1=O (configuration not stated)
inactive: [1] 32.6% | [2] 8.4% | [3] 10.2% | [4] 8.45% | [5] -8.65% | [6] -6.45%

N#Cc1cccc(N2C(=O)c3ccc(C(=O)c4ccc5c(c4)C(=O)N(c4cccc(C#N)c4)C5=O)cc3C2=O)c1
inactive: [1] -25.9% | [2] -16.3% | [3] -49.5% | [4] 23.8% | [5] -0.7% | [6] -12.3%

CC(=O)NC1C(=O)N(c2ccccc2)N=C1C (configuration not stated)
inactive: [1] 15.6% | [2] -6.05% | [3] -0.7% | [4] 22.6% | [5] -6.5% | [6] 9.85%

C[C@@H]1S[C@H](c2c(F)cccc2Cl)n2c1nc1ccccc12
active: [1] 78.7% | [2] 82.7% | [3] 86.6% | [4] 82.2% | [6] 78.1%
inactive: [5] 68.2%

CCOC(=O)C1(C(=O)OCC)CC1c1ccccc1 (configuration not stated)
inactive: [1] 4.6% | [2] -32.5% | [3] 5.5% | [4] -0.6% | [5] -11.7% | [6] -3.2%

CC1=C(C(=O)NC2CCCCC2)CC(C(=O)NC2CCCCC2)=C(C)N1
inactive: [1] -16.6% | [2] -25.6% | [3] -26.2% | [4] -21.1% | [5] -17.3% | [6] -61.9%

N=C(N)C1CC1
inactive: [1] -6.75% | [2] -9.5% | [3] -8.9% | [4] 12.8% | [5] 2.4% | [6] -13.2%

Cc1ccccc1C(=O)Oc1ccccc1Cl
inactive: [1] 12% | [2] 17.7% | [3] -6.2% | [4] 4.25% | [5] 13.2% | [6] 11.3%

CCOC(=O)C1(Cc2ccc3c(c2)CCC3)Cc2cc3c(cc2C1=O)CCC3 (configuration not stated)
inactive: [1] -11.1% | [2] -28.1% | [3] -17.9% | [4] 19.1% | [5] 14.2% | [6] -2.55%

C=CCOC(=O)Cc1ccccc1C(=O)OCC=C
inactive: [1] -7.55% | [2] -1.2% | [3] -6.6% | [4] -42.2% | [5] 21.4% | [6] -6.25%

O=S(=O)(Nc1nc2ccccc2nc1N1CCCCCC1)c1ccccc1
inactive: [1] -7.25% | [2] -8.35% | [3] 20.5% | [4] 4.7% | [5] 7.65% | [6] -23.8%

COc1ccc(/C=N/N2CN(C(C)C(=O)O)B(N(CCO)CCO)N=C2N)cc1OC (configuration not stated)
inactive: [1] 15.2% | [2] 5.3% | [3] 7.55% | [4] 20.9% | [5] 7.65% | [6] 20.9%

COC(=O)C(C(=O)OC)C(c1cccc([N+](=O)[O-])c1)C(N)c1ccccc1 (configuration not stated)
inactive: [1] 15.3% | [2] -8.95% | [3] -0.5% | [4] 28.2% | [5] 32.1% | [6] 56.4%

C/C(CCn1[nH]c(=O)ccc1=O)=N\OCCCc1ccccc1
inactive: [1] 2.7% | [2] -27.6% | [3] 11.7% | [4] 16.3% | [5] -3% | [6] 11.5%

CNc1nc(SCc2ccccc2)c2ncn(C3OC(CO)C(O)C3O)c2n1 (configuration not stated)
inactive: [1] 11.3% | [2] 4.8% | [3] 16.9% | [4] 19.9% | [5] 4.95% | [6] 17.9%

CCCCC[N+](CCCCC)(CCCCC)CCCCC
inactive: [1] -10.8% | [2] -16.4% | [3] -27.4% | [4] 8.4% | [5] 14% | [6] -13.5%

O=[N+]([O-])C1C2CCC(C2)C1c1ccccc1 (configuration not stated)
inactive: [1] 9.55% | [2] -3.75% | [3] -0.55% | [4] -2.05% | [5] 14.9% | [6] -0.2%

Clc1ccc(C2NC(c3ccc(Cl)cc3)NC(c3ccc(Cl)cc3)N2)cc1 (configuration not stated)
inactive: [1] 28.4% | [2] 14% | [3] 35.5% | [4] -5.4% | [5] 8.75% | [6] -2%

O=C(O)C1Cc2c([nH]c3ccccc23)C=N1 (configuration not stated)
inactive: [1] 27.9% | [2] 11.9% | [3] -2.3% | [4] 22.2% | [5] 16.4% | [6] 33.8%

Cn1cnc2c(=O)[nH]cnc21
inactive: [1] 12.9% | [2] -12.7% | [3] -2.4% | [4] -4.8% | [5] 14.7% | [6] -8.5%

COC(=O)c1cc([N+](=O)[O-])c(Sc2ncnc3nc[nH]c23)c([N+](=O)[O-])c1
inactive: [1] 53% | [2] 25.6% | [3] 24.4% | [5] 26.9% | [6] 34.8%
active: [4] 80%

CCOC(=O)c1cnc2c(cnn2C(C)C)c1NN
inactive: [1] -15.6% | [2] -9.05% | [3] 48.2% | [4] -23.9% | [5] 53.4% | [6] -15.4%

Cc1cc2c(cc1C)-c1nn(-c3ccccc3)c(-c3ccc(Cl)cc3)c1CCO2
inactive: [1] 27.2% | [2] 1.35% | [3] -1.75% | [4] 17.9% | [5] -6.2% | [6] 3.65%

Nc1n[nH]c(CO)n1
inactive: [1] 7.3% | [2] 4.05% | [3] -6.6% | [4] 9.65% | [5] -14.8% | [6] -7.1%

COc1ccccc1C(=O)N/N=C/c1ccc(O)cc1
inactive: [1] 0% | [2] 22.6% | [3] 15.3% | [4] -2.7% | [5] 16.6% | [6] 19.9%

Cc1ccnc2ccccc12
inactive: [1] 0.15% | [2] 1.55% | [3] -1.6% | [4] -3.2% | [5] -2.15% | [6] -11.4%

O=C(O)c1ccncc1C(=O)O
inactive: [1] -4.3% | [2] -9.3% | [3] -17.1% | [4] 0.25% | [5] -5.8% | [6] 3%

CCOC(=O)C1C(=O)N(O)c2cnccc21 (configuration not stated)
inactive: [1] -1.9% | [2] -16.6% | [3] -12.5% | [4] -12.2% | [5] 15% | [6] 8.35%
